Records with an inconclusive call do not appear. Calls of active or inactive are those of the source. Unless noted, calls follow the shape of the dose curve; as a rule, active = well fitted curve in the direction sought with a large enough effect in the repeat runs; inconclusive = weak or mixed curves; inactive = flat fitted curve, though single readings scatter.
Key:
[1] = qHTS assay to test for compound auto fluorescence at 535 nm (green) in HEK293 cells (AID 720680)
[2] = qHTS assay to test for compound auto fluorescence at 460 nm (blue) in HEK293 cell free culture (AID 720681)
Procedure, shortened: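 Blue fluorescence (Ex 405/Em 460 nm, triamterene-equivalent) was read immediately after pin transfer of compound or DMSO into medium (DMEM, 10% FBS) without cells.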

[3] = qHTS assay to test for compound auto fluorescence at 535 nm (green) in HEK293 cell free culture (AID 720682)
Procedure, shortened: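 Read-out: 485/535 nm fluorescence intensity, calibrated against fluorescein. Medium only (DMEM + 10% FBS, no cells); test compound or DMSO vehicle added by pintool before plate reading.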

[4] = qHTS assay to test for compound auto fluorescence at 590 nm (red) in HEK293 cell free culture (AID 720683)
Procedure, shortened: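 Red-channel autofluorescence of compounds in culture medium (DMEM, 10% FBS), no cells, measured at 540/590 nm. Rose Bengal sodium is the reference fluorophore for equivalence.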

[5] = qHTS assay to test for compound auto fluorescence at 590 nm (red) in HepG2 cell free culture (AID 720684)
Procedure, shortened: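 Plate contents were MEM with 10% FBS plus test compound or DMSO, no cells. Fluorescence was recorded with 540 nm excitation and 590 nm emission.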

[6] = qHTS assay to test for compound auto fluorescence at 460 nm (blue) in HepG2 cell free culture (AID 720685)
Procedure, shortened: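 Compound (23 nL) or DMSO pinned into cell-free MEM with 10% FBS; blue fluorescence read at 405/460 nm excitation/emission, expressed as auto-fluorescence equivalency to triamterene.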

[7] = qHTS assay to test for compound auto fluorescence at 535 nm (green) in HepG2 cell free culture (AID 720686)
[8] = qHTS assay to test for compound auto fluorescence at 460 nm (blue) in HepG2 cells (AID 720687)
Procedure, shortened: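 Blue-channel autofluorescence (Ex/Em 405/460 nm, triamterene-equivalent) was measured after 1 hr compound exposure at 37 C, 5% CO2. Cells were HepG2, plated overnight at 37 C in MEM plus 10% FBS.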

[9] = target: Glucocorticoid receptor (Homo sapiens) (UniProt P04150); test: qHTS assay to identify small molecule agonists of the glucocorticoid receptor (GR) signaling pathway (AID 720691; active = well fitted activation curve with a large enough effect in the signal ratio in the repeat runs, not every such curve was filed as active; the % refers to the signal ratio; also: potency is read from the fitted curve at half-maximal effect)
Procedure, shortened: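 Fluorescence intensity from LiveBLAzer B/G FRET substrate (2 h, room temperature) reports beta-lactamase expression driven by the glucocorticoid response element in GR-bla HeLa cells after 18 h compound exposure at 37 C.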

[10] = target: Glucocorticoid receptor (Homo sapiens) (UniProt P04150); test: qHTS assay to identify small molecule antagonists of the glucocorticoid receptor (GR) signaling pathway (AID 720692; active = well fitted inhibition curve with a large enough effect in the signal ratio in the repeat runs, not every such curve was filed as active; the % refers to the signal ratio)
Procedure, shortened: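 HeLa GR-bla cells; cmpd + dex 5 nM final, 18 h 37 C; LiveBLAzer B/G FRET substrate 2 h RT; fluorescence intensity read. Antagonist mode, qHTS.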

Measured: Potency

Glucocorticoid receptor (Homo sapiens), sequence (P04150 whole entry, looked up): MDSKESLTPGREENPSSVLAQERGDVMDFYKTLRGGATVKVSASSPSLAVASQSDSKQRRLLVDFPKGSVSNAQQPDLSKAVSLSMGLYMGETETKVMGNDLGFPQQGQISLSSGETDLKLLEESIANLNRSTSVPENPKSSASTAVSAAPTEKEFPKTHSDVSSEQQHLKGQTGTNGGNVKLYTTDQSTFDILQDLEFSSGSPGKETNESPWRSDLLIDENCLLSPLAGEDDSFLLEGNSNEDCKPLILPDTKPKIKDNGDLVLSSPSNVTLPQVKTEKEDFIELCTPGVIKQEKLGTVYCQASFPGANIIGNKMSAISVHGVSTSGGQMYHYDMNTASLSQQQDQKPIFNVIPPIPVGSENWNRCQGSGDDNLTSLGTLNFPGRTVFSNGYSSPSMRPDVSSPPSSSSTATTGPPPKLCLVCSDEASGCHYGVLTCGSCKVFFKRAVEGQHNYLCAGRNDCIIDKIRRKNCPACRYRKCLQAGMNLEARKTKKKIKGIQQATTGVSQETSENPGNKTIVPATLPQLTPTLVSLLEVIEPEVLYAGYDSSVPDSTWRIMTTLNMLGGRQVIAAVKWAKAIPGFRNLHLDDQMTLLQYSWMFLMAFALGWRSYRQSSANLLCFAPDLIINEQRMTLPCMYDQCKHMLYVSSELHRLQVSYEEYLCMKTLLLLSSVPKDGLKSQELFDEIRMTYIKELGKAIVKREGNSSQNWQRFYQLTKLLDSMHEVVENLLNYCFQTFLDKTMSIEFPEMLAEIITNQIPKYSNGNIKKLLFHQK

CC(C)(O)C#CC(C)(C)O
not listed: [9] | [10]
inactive: all other assays above

CC(=O)OCC(=O)[C@@]1(O)CC[C@H]2[C@@H]3CCC4=CC(=O)CC[C@]4(C)[C@H]3C(=O)C[C@@]21C
not listed: [9] | [10]
inactive: all other assays above

CO/N=C(/C(=O)N[C@@H]1C(=O)N2C(C(=O)OCOC(=O)C(C)(C)C)=C(C)CS[C@H]12)c1csc(N)n1
not listed: [9] | [10]
inactive: all other assays above

NCCCNCCSP(=O)(O)O
not listed: [10]
inactive: all other assays above

O=c1n(CCO)c(=O)n(CCO)c(=O)n1CCO
not listed: [9] | [10]
inactive: all other assays above

CCCCCCCCCCCCN(CCCCCCCCCCCC)CCCCCCCCCCCC
not listed: [9] | [10]
inactive: all other assays above

O=C(CCCN1CCN(c2ccccn2)CC1)c1ccc(F)cc1
not listed: [9] | [10]
inactive: all other assays above

CCOc1ccc(C(=O)OCCN(CC)CC)cc1
not listed: [9] | [10]
inactive: all other assays above

CCCCOCCOCCOCc1cc2c(cc1CCC)OCO2
not listed: [9] | [10]
inactive: all other assays above

COC(=O)c1c(Cl)c(Cl)c(C(=O)OC)c(Cl)c1Cl
inactive: all assays above

CCCCCCCCCCCCCCCCC
inactive: all assays above

CCCCCCCCCCCC
inactive: all assays above

COc1ccc2c(c1)c(CC(=O)OCC(=O)O)c(C)n2C(=O)c1ccc(Cl)cc1
not listed: [10]
inactive: all other assays above

CCO[Si](CCC1CCC2OC2C1)(OCC)OCC (stereo not drawn)
inactive: all assays above

CC1(C)C(O)C(C)(C)C1O (stereo not drawn)
inactive: all assays above

NC(=O)c1ccc(N)cc1
inactive: all assays above

ClC(Cl)(Br)Br
inactive: all assays above

CCCCC(CC)COC(=O)c1ccccc1O (stereo not drawn)
inactive: all assays above

C=CCCCCCCCCC=O
inactive: all assays above

O=C1CC2CC1C1CCCC21 (stereo not drawn)
active: [9] 54.9 µM
inactive: all other assays above

O=C1OC(=O)C2CCCCC12 (stereo not drawn)
inactive: all assays above

CC(C)OC(=O)c1ccccc1
inactive: all assays above

Nc1nc2c(ncn2COC(CO)CO)c(=O)[nH]1
not listed: [10]
inactive: all other assays above

CCN(CC)CCNC(=O)c1cc(S(C)(=O)=O)ccc1OC
inactive: all assays above

COC(=O)c1cc(C(=O)OC)cc(S(=O)(=O)O)c1
not listed: [10]
inactive: all other assays above

O=C1CCCN1C1CCCCC1
not listed: [10]
inactive: all other assays above

CCN1CCC[C@H]1CNC(=O)c1cc(S(N)(=O)=O)ccc1OC
not listed: [10]
inactive: all other assays above

From PubChem BioAssay (Tox21)
